Experiment [1] in a line: qHTS for Inhibitors of Ubiquitin-specific Protease USP2a Using CHOP2 as the Reporter: K633 Counterscreen (AID 652168). Note: % of control where 0% means no effect. In short, it runs like this:
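Cell-free interference counterscreen without USP2a: compounds pinned into enzyme-free buffer (20 mM Tris pH 8, 2 mM beta-mercaptoethanol, 0.05% Chaps), then DiUb K48-4IQF substrate added (100 nM stock); fluorescence read kinetically, Ex 525/Em 598.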
Background: qHTS replaces the single test concentration by a dilution series.

The nature of experiment [2]: qHTS for Inhibitors of Ubiquitin-specific Protease USP2a Using CHOP2 as the Reporter: Cytotox Assay (AID 652170).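 Note: plate controls were DMSO-treated cells for no effect and wells without cells for full effect; nearly all actives have a fitted effect of over 70% in size.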 In short, it runs like this: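 HCT116 human colon cancer cells, 600 per well in DMEM with 10% FBS, exposed to compounds for 72 hr at 37 deg C. ATP measured by CellTiter-Glo luminescence, normalized to DMSO cells and no-cell background.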
Experiment [3] deals with Ubiquitin carboxyl-terminal hydrolase 2 (Homo sapiens) (UniProt O75604). Description: qHTS for Inhibitors of Ubiquitin-specific Protease USP2a Using CHOP2 as the Reporter: K484 Substrate (AID 652173).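 Note: cleavage of internally quenched K48 di-ubiquitin substrate measured as rising fluorescence over time; nearly all actives have a fitted effect of over 70% in size.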 In short, it runs like this: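 USP2 (dispensed at 5 nM) was pinned with compounds, then DiUb K48 internally quenched fluorescent substrate (dispensed at 100 nM) was added. The buffer was 20 mM Tris pH 8, 2 mM beta-mercaptoethanol and 0.05% CHAPS. Cleavage was read kinetically as rising fluorescence, Ex 525/Em 598.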

The target of experiment [4] is Lysosomal acid glucosylceramidase (Homo sapiens) (UniProt P04062). Description: Glucocerebrosidase-p2 (AID 348; in the data active = potency below about 10 µM; note: potency is the fitted concentration of half-maximal effect). Particulars: purified GBA, blue fluorogenic substrate, 40 min. In short, it runs like this:
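Compounds titrated from 0.6 nM upwards against 0.2 nM enzyme in pH 5.9 citric acid/KH2PO4, taurocholate, tween-20; blue fluorogenic substrate 80 uM, 40 min room temperature, stopped and read Ex 365/Em 440 for AC50.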

The nature of experiment [5]: AP1 Signaling Pathway (AID 357; active = well fitted curve in either direction with a large enough effect, not every such curve was filed as active;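 note: ME-180 reporter cells stimulated with EGF at its EC50 level; % is set by controls: 0 for no effect and ±100 for the full control effect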). Particulars: ME-180 AP-1-bla reporter, EGF-induced, beta-lactamase ratio, 5 h; at 7.69 µM (top of the series) unless noted. In short, it runs like this:
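Modulation of EGF-driven AP-1 transcription was assessed with a beta-lactamase reporter in ME-180 cells. Compound and EC50 EGF were co-incubated 5 hours at 37 °C before 2.5-hour CCF4 loading at room temperature and dual-emission reading.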

Experiment [6] concerns the target Cytochrome P450 1A2 (Homo sapiens) (UniProt P05177). Description: p450-cyp1a2 (AID 410; calls by dose curve; note: potency is the fitted concentration of half-maximal effect;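 for activity change, negative = inhibition: -100% = full effect of reference inhibitor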). In short, it runs like this: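 Human CYP1A2 (20nM) demethylated Luciferin-ME at its Km (100uM) in 100mM KPO4. After 10 min compound preincubation, NADPH regeneration ran the reaction 60 min at room temperature. Luciferin was read by luminescence, normalized to 57 uM furafylline.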

The nature of experiment [7]: NFAT Signaling Pathway (AID 444; active = well fitted curve in either direction with a large enough effect, not every such curve was filed as active;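 note: carbachol stimulus at about its EC50 of 1 µM final; % is set by controls: 0 for no effect and ±100 for the full control effect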). Conditions: Jurkat NFAT-bla M1, carbachol, beta-lactamase ratio, 5 h; at 7.69 µM (top of the series) unless noted. In short, it runs like this:
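Jurkat cells with NFAT-driven β-lactamase reporter and co-expressed M1 receptor, stimulated with carbachol (final 1 uM, ~EC50), compound titration, 5 h at 37 °C. CCF4 loaded 1 h at RT; 460/530 nm ratio gave %activity and AC50.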

Experiment [8] in a line: Stat Signaling Pathway (AID 446; active = well fitted curve in either direction with a large enough effect, not every such curve was filed as active;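 note: ME-180 cervical cancer cells given 40 pM IL-6 alongside compound; SIE-controlled beta-lactamase reporter measured as 460/530 nm FRET emission ratio; % is set by controls: 0 for no effect and ±100 for the full control effect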). Conditions: ME-180 (cervical carcinoma) SIE beta-lactamase reporter, IL-6 stimulated, 5 h; at 7.69 µM (top of the series) unless noted. In short, it runs like this:
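ME-180 cells carrying a SIE-driven beta-lactamase reporter are stimulated with 40 pM IL-6 for 5 h at 37C in the presence of compound. The 460/530 nm FRET substrate ratio is read after 2.5 h at RT. Data are normalised to 300 pM IL-6 and to 125 nM JAK inhibitor controls.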

Experiment [9] has as its target Glucocorticoid receptor (Homo sapiens) (UniProt P04150). Description: GR-GFP Redistribution (AID 450;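 active = compounds whose dose series gives a full or clear partial fitted curve of increased nuclear translocation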; note: potency is the fitted concentration of half-maximal effect). Particulars: U2OS GR-GFP nuclear translocation, laser cytometry, 2 h.
For experiment [10] the target is unchanged. Description: GR-EFC Redistribution (AID 451; calls by dose curve; note: potency is the fitted concentration of half-maximal effect). Particulars: CHO-K1 GR-EFC translocation, beta-gal luminescence, 2 h. In short, it runs like this:
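CHO-K1 cells expressing nuclear EA and GR-ED fragments of b-gal; compounds titrated up to 46 uM final, 2 h at 37 C. GR nuclear translocation read as complemented b-gal luminescence after 1 h RT detection.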

For experiment [11], the target named is Mitogen-activated protein kinase 10 (Mus musculus) (UniProt Q61831). Description: JNK3 AlphaScreen Assay (AID 530; active = well fitted curve in either direction with a large enough effect, not every such curve was filed as active;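 note: kinase came from lysate of stimulated human HepG2 cells; signal reports phosphorylation of biotinylated GST-cJun 1-79 at Ser73 with 10 µM ATP; % is set by controls: 0 for no effect and ±100 for the full control effect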). In short, it runs like this:
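qHTS format: compounds tested as titrations against IL-1beta/TNF-alpha-activated HepG2 lysate JNK3 with biotin-GST-cJun substrate and 10 uM ATP at room temperature. Loss of anti-phospho-cJun AlphaScreen signal indicates inhibition.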
(In general: Alpha assays give light when donor and acceptor beads are brought close together.)

The target of experiment [12] is 3',5'-cyclic-AMP phosphodiesterase 4B (Homo sapiens) (UniProt Q07343). Description: qHTS Assay for Inhibitors of PDE-IV (AID 607; active = well fitted activation curve with a large enough effect in the main read-out, with a control signal flat, not every such curve was filed as active; note: % of control where 0% means no effect). In short, it runs like this:
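HEK293 ACTOne cells with CNG channel (1000/well), endogenous PDE4; membrane potential dye, compounds up to 22.9 uM final. Fluorescence Ex 535/Em 590; RO 20-1724 (100 uM final) as reference.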

In experiment [13] the target is Cytochrome P450 3A4 (Homo sapiens) (UniProt P08684). Description: qHTS Assay for Activators of Cytochrome P450 3A4 (AID 885). Note: nearly all actives have a fitted effect of over 65% in size. In short, it runs like this: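 Human CYP3A4 (20 nM) with Luciferin-PPXE at 25 uM (its KM) in 200 mM KPO4; 10 min compound preincubation, then NADPH regeneration and 60 min reaction at RT. Luciferin read by luminescence; normalized to 57 uM ketoconazole full inhibition.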

Experiment [14] in a line: qHTS Assay for Lipid Storage Modulators (AID 1519; calls by dose curve). Particulars: Drosophila S3 cells, BODIPY lipid droplet/cell ratio, laser cytometry, cells loaded with oleic acid; for activity change, negative = inhibition: at 57.5 µM (top of the series). In short, it runs like this:
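Cells seeded at 5,000 per well were treated with compounds over a concentration series and loaded with oleic acid (400 uM, as added). Lipid droplet fluorescence (488 nm excitation, 500-530 nm channel) was read by laser-scanning cytometry and normalized to 20 uM Triacsin C.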

In experiment [15] the target is Dual specificity protein kinase CLK4 (Homo sapiens) (UniProt Q9HAZ1). Description: qHTS Assay for Inhibitors of CDC-like Kinase 4 (Kinase-Glo Assay) (AID 1770). Note: % is set by controls: 0 for no effect and ±100 for the full control effect; nearly all actives have a fitted effect of over 65% in size. In short, it runs like this: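 Recombinant human Clk4 (25 nM) phosphorylated RS repeat peptide (100 uM) with 1 uM ATP in Tris pH 7.5/MgCl2/EGTA/DTT/Triton buffer for 4.5 h at room temperature. Residual ATP was quantified by Kinase-Glo luciferase luminescence.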

For experiment [16] the target is unchanged. Description: qHTS Assay for Inhibitors of CDC-like Kinase 4 (ADP-Glo Assay) (AID 1771). Note: % is set by controls: 0 for no effect and ±100 for the full control effect; nearly all actives have a fitted effect of over 70% in size. In short, it runs like this:
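Clk4 (25 nM) was incubated 1 hr at room temperature with 100 uM RS repeat peptide and 1 uM ATP in buffer with 2 mM MgCl2, 0.5 mM EGTA, 2.5 mM DTT. ADP formed was quantified by ADP-Glo luminescence.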

The target is the same in experiment [17]. Description: qHTS Assay for Inhibitors of CDC-like Kinase 4 (ADP-FP Assay) (AID 1795). Note: % is set by controls: 0 for no effect and ±100 for the full control effect; nearly all actives have a fitted effect of over 60% in size. In short, it runs like this: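 Recombinant human Clk4 (6.25 nM) phosphorylated RS repeat peptide (100 uM) with 1 uM ATP in Tris pH 7.5/MgCl2/EGTA/DTT/Triton buffer for one hour. ADP was quantified by Transcreener competitive fluorescence polarization against an ADP calibration curve.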

In experiment [18] the target is Ubiquitin carboxyl-terminal hydrolase 1 (Homo sapiens) (UniProt O94782). Description: Inhibitors of USP1/UAF1: Pilot qHTS (AID 504865).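 Note: rhodamine fluorescence freed from ubiquitin-rhodamine substrate followed over time; top concentration of the series differs between compounds; % is set by controls: 0 for no effect and ±100 for the full control effect; nearly all actives have a fitted effect of over 35% in size.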 In short, it runs like this: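 USP1/UAF1 complex (1nM) preincubated with compound 15 min at room temperature, then Ub-Rho substrate (150nM final) added. Fluorescence read kinetically at 480/540 nm, 6 reads every 60 seconds. Buffer: 50mM HEPES pH 7.8, 0.5mM EDTA, 0.1 mg/ml BSA, 1mM TCEP, 0.01% Tween-20.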

Experiment [19] concerns the target Cytochrome P450 3A4 (Homo sapiens) (UniProt P08684). Description: qHTS Assay for Inhibitors and Substrates of Cytochrome P450 3A4 (AID 884). Note: potency is the fitted concentration of half-maximal effect; nearly all actives have a fitted effect of over 50% in size. In short, it runs like this:
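20 nM human CYP3A4 with 25 uM Luciferin-PPXE (at KM) in 200 mM KPO4, preincubated 10 min with compound; NADPH regeneration started a 60 min RT reaction. Luciferin detected by luminescence, normalized to 57 uM ketoconazole as full inhibition.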

Setting [20] is: measured here: cell count channel max response.
Where [21] appears, read: measured here: lipid channel max response.

Structures are written as SMILES. Records with an inconclusive call do not appear. Active and inactive are the calls of the source. Unless noted, calls come from the whole dose curve; as a rule, active = well fitted curve in the direction sought with a large enough effect; inconclusive = small, poorly fitted or top-dose-only effect, or another doubt; inactive = no such curve, though single readings can be large; an effect the other way counts as inactive or inconclusive.

Sequence of Cytochrome P450 1A2 (Homo sapiens) (P05177 whole entry, looked up): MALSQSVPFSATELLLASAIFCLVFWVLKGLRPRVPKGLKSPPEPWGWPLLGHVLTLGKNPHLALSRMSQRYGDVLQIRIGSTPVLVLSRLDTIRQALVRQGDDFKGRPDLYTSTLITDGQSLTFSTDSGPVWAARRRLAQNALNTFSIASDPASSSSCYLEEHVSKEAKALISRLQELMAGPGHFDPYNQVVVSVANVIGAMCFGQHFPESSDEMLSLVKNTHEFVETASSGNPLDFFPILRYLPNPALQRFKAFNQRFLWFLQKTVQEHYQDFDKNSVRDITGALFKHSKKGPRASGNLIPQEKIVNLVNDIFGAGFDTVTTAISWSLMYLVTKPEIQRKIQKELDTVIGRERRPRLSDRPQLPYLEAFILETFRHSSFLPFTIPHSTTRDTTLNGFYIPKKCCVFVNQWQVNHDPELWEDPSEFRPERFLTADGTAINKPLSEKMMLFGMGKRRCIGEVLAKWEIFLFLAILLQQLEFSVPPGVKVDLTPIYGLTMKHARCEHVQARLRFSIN
Sequence of Dual specificity protein kinase CLK4 (Homo sapiens) (Q9HAZ1 whole entry, looked up): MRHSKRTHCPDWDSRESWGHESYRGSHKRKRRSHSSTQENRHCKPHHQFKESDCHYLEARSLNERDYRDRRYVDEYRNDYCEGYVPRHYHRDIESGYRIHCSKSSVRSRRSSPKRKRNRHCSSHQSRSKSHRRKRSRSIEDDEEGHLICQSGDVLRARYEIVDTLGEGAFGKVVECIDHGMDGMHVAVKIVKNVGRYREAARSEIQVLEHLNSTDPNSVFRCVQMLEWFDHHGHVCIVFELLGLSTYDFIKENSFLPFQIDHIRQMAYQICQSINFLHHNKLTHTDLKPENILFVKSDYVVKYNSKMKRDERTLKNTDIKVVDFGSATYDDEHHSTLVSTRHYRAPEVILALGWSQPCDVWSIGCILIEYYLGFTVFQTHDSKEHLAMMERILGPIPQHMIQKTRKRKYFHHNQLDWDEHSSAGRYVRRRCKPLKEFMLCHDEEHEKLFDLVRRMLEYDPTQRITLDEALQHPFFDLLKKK
Sequence of Cytochrome P450 3A4 (Homo sapiens) (P08684 whole entry, looked up): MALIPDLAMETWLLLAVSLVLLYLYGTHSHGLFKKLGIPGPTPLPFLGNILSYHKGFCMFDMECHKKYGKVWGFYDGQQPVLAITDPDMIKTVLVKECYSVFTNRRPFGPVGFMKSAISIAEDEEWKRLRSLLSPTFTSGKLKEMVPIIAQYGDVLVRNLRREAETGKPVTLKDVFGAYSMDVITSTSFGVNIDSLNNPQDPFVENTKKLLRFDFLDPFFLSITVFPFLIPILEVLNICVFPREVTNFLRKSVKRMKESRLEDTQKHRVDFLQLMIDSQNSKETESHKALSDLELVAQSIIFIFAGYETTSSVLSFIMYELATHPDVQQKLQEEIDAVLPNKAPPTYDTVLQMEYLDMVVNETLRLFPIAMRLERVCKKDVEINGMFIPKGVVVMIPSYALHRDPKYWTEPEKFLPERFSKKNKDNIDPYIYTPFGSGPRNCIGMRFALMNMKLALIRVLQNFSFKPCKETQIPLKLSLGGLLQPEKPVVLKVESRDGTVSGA
Sequence of Lysosomal acid glucosylceramidase (Homo sapiens) (P04062 whole entry, looked up): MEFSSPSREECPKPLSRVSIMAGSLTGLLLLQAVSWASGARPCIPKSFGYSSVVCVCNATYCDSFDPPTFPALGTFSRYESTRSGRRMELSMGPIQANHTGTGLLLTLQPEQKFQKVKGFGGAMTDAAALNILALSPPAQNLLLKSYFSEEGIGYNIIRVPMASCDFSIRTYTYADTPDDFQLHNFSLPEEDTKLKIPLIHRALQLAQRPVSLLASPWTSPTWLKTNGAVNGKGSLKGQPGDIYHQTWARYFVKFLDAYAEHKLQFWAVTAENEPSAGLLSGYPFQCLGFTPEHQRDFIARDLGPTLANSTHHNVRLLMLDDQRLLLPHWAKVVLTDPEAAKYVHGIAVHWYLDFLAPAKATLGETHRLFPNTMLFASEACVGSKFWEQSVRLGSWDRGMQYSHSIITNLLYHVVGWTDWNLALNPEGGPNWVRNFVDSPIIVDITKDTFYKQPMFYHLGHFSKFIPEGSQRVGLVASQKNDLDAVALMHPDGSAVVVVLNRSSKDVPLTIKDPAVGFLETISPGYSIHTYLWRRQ
Sequence of 3',5'-cyclic-AMP phosphodiesterase 4B (Homo sapiens) (Q07343 whole entry, looked up): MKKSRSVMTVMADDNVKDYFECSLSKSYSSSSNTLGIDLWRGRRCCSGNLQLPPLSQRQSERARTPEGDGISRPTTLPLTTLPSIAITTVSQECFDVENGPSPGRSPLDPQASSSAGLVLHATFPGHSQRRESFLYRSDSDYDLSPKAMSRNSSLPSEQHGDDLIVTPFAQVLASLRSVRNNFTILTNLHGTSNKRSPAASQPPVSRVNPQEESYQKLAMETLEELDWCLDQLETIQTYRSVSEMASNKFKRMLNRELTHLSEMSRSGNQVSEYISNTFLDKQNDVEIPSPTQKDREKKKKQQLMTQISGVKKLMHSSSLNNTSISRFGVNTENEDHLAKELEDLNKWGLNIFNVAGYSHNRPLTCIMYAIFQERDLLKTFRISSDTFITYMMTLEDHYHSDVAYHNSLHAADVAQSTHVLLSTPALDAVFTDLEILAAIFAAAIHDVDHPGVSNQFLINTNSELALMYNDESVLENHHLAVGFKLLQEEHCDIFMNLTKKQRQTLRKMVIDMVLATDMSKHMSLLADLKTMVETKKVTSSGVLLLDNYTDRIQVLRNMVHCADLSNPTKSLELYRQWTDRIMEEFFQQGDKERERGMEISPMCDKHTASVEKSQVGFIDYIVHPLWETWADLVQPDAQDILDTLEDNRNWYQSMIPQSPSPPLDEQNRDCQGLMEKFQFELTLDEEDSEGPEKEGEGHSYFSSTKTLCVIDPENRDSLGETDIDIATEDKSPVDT
Sequence of Glucocorticoid receptor (Homo sapiens) (P04150 whole entry, looked up): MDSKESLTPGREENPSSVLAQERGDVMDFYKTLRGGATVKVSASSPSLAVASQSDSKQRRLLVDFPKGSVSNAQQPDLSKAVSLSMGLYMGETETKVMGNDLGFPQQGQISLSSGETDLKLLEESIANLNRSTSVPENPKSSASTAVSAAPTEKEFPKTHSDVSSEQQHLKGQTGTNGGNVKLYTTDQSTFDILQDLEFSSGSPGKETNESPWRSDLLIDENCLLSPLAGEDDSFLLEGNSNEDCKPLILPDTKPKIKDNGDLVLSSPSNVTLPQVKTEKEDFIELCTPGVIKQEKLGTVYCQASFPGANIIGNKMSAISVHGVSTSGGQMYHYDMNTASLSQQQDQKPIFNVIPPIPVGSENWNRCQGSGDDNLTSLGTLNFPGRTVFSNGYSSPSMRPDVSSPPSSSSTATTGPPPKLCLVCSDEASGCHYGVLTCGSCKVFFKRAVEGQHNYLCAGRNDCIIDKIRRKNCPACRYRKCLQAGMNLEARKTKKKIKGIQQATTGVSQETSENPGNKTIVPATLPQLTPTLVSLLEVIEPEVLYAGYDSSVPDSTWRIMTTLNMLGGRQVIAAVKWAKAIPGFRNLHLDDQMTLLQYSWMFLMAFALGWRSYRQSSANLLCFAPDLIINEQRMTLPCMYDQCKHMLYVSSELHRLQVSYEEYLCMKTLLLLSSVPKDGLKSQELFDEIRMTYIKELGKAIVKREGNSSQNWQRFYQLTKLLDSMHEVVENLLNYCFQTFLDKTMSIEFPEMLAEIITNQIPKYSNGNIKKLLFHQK
Sequence of Ubiquitin carboxyl-terminal hydrolase 1 (Homo sapiens) (O94782 whole entry, looked up): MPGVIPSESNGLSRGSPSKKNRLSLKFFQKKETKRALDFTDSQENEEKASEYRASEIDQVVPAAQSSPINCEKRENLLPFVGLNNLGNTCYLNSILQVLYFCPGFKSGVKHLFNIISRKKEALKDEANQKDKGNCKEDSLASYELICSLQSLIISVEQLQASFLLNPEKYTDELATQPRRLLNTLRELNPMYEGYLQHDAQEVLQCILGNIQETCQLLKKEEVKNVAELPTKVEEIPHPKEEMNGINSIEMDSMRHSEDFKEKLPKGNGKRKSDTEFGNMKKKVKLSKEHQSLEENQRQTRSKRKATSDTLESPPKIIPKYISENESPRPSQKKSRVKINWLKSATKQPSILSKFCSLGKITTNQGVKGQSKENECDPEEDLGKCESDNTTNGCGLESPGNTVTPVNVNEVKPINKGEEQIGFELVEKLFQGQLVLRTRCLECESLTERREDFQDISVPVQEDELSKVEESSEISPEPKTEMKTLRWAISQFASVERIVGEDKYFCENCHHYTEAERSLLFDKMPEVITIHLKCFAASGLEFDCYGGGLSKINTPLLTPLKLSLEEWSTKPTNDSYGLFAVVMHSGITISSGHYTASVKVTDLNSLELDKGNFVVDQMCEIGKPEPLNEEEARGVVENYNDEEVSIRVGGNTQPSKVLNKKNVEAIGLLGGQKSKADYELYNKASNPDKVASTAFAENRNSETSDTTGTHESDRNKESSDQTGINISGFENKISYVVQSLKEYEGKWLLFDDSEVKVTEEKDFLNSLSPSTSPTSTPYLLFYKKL
Sequence of Ubiquitin carboxyl-terminal hydrolase 2 (Homo sapiens) (O75604 whole entry, looked up): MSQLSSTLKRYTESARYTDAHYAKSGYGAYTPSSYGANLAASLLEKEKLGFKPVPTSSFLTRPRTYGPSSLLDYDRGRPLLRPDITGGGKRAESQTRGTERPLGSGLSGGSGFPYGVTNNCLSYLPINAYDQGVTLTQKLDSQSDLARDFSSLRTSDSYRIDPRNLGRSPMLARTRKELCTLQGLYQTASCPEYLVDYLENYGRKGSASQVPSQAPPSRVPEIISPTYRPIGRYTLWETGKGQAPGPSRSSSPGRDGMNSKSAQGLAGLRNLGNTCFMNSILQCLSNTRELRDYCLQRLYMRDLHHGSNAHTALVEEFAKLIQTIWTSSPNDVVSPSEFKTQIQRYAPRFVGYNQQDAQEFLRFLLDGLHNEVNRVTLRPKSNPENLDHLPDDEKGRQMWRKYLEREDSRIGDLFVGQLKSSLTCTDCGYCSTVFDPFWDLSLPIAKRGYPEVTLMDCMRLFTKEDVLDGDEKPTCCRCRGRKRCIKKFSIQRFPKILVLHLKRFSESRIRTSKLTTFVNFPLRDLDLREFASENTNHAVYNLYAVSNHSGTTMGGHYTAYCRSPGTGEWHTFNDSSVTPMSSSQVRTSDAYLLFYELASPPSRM

As to `CC(C)(C)OC(=O)N1CCC(C(=O)Nc2ccc([S+](=O)([O-])Nc3nccs3)cc2)CC1`, in experiment [1], the compound was classed as inactive. The Potency result in [2] and in experiment [3] was “inactive” in each case.

On to `COc1ccc(-n2c(=O)c(C)nc3cnc(OC)nc32)cc1`, for which the results for the Potency in experiment [4], in [9] and in experiment [10] were > 11.4 µM (inactive), > 9.22 µM (inactive) and > 46 µM (inactive), respectively. Also, the activity change, negative = inhibition in experiment [5] is 13.3% (inactive); in experiment [7] it was 3.92% (inactive); in experiment [14], 4.38% (inactive). The Potency entry in [6], in experiment [12], in [13], in experiment [15], in experiment [16] and in [17] was “inactive” throughout. Further, the Potency entry in experiment [18] is “inactive”. For the same compound, the activity, negative = inhibition in experiment [8] was -15.2% (inactive). The call in [11] was inactive. Also, the max response in [14] (setting [20]) came to 12%; in experiment [14] (setting [21]), 18.2%.

For `O=C(c1ccncc1)N1CCC2(CC1)CCN(c1ccccc1)CC2`, the Potency in experiment [4] is > 11.4 µM (inactive); in experiment [10] it was > 46 µM (inactive). In addition, the results for the activity change, negative = inhibition in experiment [5], in experiment [7] and in [14] were -1.33% (inactive), 12.8% (inactive) and 2.16% (inactive), respectively. Further, the Potency result in experiment [6] and in experiment [12] was “inactive” each time. In addition, the activity, negative = inhibition in experiment [8] was -1.17% (inactive). The call in [11] was inactive. Further, the max response in experiment [14] (setting [20]) is 0.126%; in experiment [14] (setting [21]) it was 6.62%.

As for `FC(F)(F)c1ccccc1-c1nc(NCCN2CCOCC2)c2ccccc2n1`, the Potency in [4] is > 11.4 µM (inactive); in [6] it was 12.6 µM (active); in experiment [9], > 46 µM (inactive); in [10] it was > 46 µM (inactive); in experiment [19] it was 7.94 µM (active). In addition, the activity change, negative = inhibition in experiment [5] is -6.06% (inactive); in experiment [7], 6.4% (inactive); in experiment [14], 4.77% (inactive). Besides, the activity, negative = inhibition in experiment [8] is 3.19% (inactive). The result in experiment [11] was inactive. The Potency result in experiment [12], in experiment [13], in experiment [15], in experiment [16], in [17] and in experiment [18] was “inactive” each time. Moreover, the max response in [14] (setting [20]) is 18.8%; in experiment [14] (setting [21]), 21.5%.

The values above are taken from PubChem BioAssay (NCATS).
